Laboratory results reported in PubChem BioAssay (NCI).
The panel holds about 79,000 compounds, 15% with a hit somewhere; the sample as a whole holds those more often. Unmarked numbers belong to inactive results. Calls of active or inactive are those of the source. Rule as the data show it: active = growth inhibition above about 70%; inactive = the rest.

test: NCI Yeast Anticancer Drug Screen. Data for the sgs1 mgt1 strain (AID 161);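 also: 0% = growth of cultures given vehicle only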; conditions: S. cerevisiae sgs1 mgt1 strain, at 50.0 µM, hits give high values
Summary of the method: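 Mutant yeast exposed to compound; growth scored against vehicle-only wells.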

Structure (SMILES) | growth inhibition [%]
Nc1ccnc(SCCCCc2ccccc2)n1 | 59
CC(=O)Nc1c(Nc2ccccc2)[nH]c(C)nc1=S | -0.25
CCN(CC)C(=O)CC1(O)CCCCC1 | -3.15
CC(O)CN1CCN(CN(CC(C)O)CC(C)O)CC1 (stereo not drawn) | 10.7
O=c1cn[nH]c(=O)[nH]1 | 32.5
COc1ccc(NC(=O)C2C(=O)N(c3ccc(OC)cc3)C(=O)/C2=N\NC(N)=O)cc1 (stereo not drawn) | -48
O=C1c2ccccc2-c2ccc3c4ccc5c6c(ccc(c7ccc1c2c73)c64)C(=O)c1ccccc1-5 | 36.8
CC(C)CCC(C)(C)COC(=O)c1ccc([N+](=O)[O-])cc1 (tested in a mixture with another compound) | 43.4
CCOC(=O)Cc1cc(C)c2ccccc2n1 | 4.3
CCOC(=O)NOC1CCCCO1 (stereo not drawn) | -3.2
O=c1cc(CC2(O)CCCCC2)c2ccccc2[nH]1 | -2.5
CN=NNc1ccc(C#N)cc1 | -1.85
Cc1c2c(n3c(nc4ccccc43)c1C#N)SCC2 | -44.5
O=[N+]([O-])c1ccc(N=C/C=C/Nc2ccc([N+](=O)[O-])cc2)cc1 | 10.5
Cc1ccc(S(=O)(=O)N(C)c2cc(Cl)c(I)cc2Cl)cc1 | 8.9
CCCCCCCCCCCCCCCC(O)S(=O)(=O)O (stereo not drawn) | -10.1
CC(C)NC(N)=O | 26.4
Cn1cc(C(=O)C2CCCCC2)ccc1=O | -2.6
Cc1cc2c(=O)[nH]c(=S)[nH]c2cn1 | -11.4
CCN(CC)CCNC(=O)c1ccc(C)c(OCc2ccccc2)c1[N+](=O)[O-] | 26.6

Structure (SMILES) | growth inhibition [%]
CCCCC(=O)Nc1ccc(S(=O)(=O)O)c(N=NC2C(=O)N(c3ccccc3)N=C2C)c1 (stereo not drawn) | 5.6
CC1(C)CC23C4COC(=O)C2CCC1C3CC4=O (stereo not drawn) | 20.4
CC/C(SC)=[N+](\C)[O-] | -23.1
CCOc1ncc(C(O)c2ccc(F)cc2)c(OCC)n1 (stereo not drawn) | 1.15
O=C1OC(/C=C/c2ccccc2)=NC/1=C\c1ccc(Cl)cc1 | 23.6
NC(=O)CC(N)C(N)=O (stereo not drawn) | -47.8
COC(=O)CC1(O)C(C=C(C)C)C(C(=O)OC)C(=O)C(C(=O)OC)C1C(=O)OC (stereo not drawn) | -28.9
CCN(CC)Cc1ccccc1COC(=O)c1cccc(Cl)c1 | 10.9
O=C(O)c1cccc(C(=O)O)[n+]1[O-] | -17.8
CN(C)c1noc2c1c(=O)n(C)c(=O)n2C | -11.6
COc1ccc(C(=O)CCC(=O)O)c(C)c1 | -0.85
O=C(O)CC1CC(=O)OC1(c1ccccc1)c1ccccc1 (stereo not drawn) | 20.9
CC1(N)CCC(C(C)(C)N)CC1 (stereo not drawn) | 10.8
O=C(c1ccccc1)[C@@H]1C[C@H](Sc2ccccc2)c2cc(Cl)ccc2N1 | 4.1
COC(=O)C1(Cc2ccccc2)Cc2ccccc2C1 | 36.4
C[N+](C)(C)CCOC(=O)/C=C/c1cnc[nH]1 | 37.7
CC(=O)Oc1ccc[nH]c1=O | 0.9
O=C1OCC2=C1C(c1ccc3c(c1)OCO3)c1cc3c(cc1O2)OCO3 (stereo not drawn) | -39.2
Clc1ccc(CSc2ccc3nncc(SCc4ccc(Cl)cc4Cl)c3c2)c(Cl)c1 | 15.1
CCCC(=O)OCCOc1ccccc1 | 11

test: NCI Yeast Anticancer Drug Screen. Data for the bub3 strain (AID 167); conditions: S. cerevisiae bub3 mutant strain, at 50.0 µM, hits give high values
Summary of the method: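 Mutant yeast screening strain plus compound; vehicle-treated cultures serve as the 0% inhibition reference.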

Structure (SMILES) | growth inhibition
Nc1ccnc(SCCCCc2ccccc2)n1 | 74% (active)
CC(=O)Nc1c(Nc2ccccc2)[nH]c(C)nc1=S | -3.1%
CCN(CC)C(=O)CC1(O)CCCCC1 | 2.3%
CC(O)CN1CCN(CN(CC(C)O)CC(C)O)CC1 (stereo not drawn) | 9%
O=c1cn[nH]c(=O)[nH]1 | 4.9%
COc1ccc(NC(=O)C2C(=O)N(c3ccc(OC)cc3)C(=O)/C2=N\NC(N)=O)cc1 (stereo not drawn) | -9.6%
O=C1c2ccccc2-c2ccc3c4ccc5c6c(ccc(c7ccc1c2c73)c64)C(=O)c1ccccc1-5 | 15.2%
CC(C)CCC(C)(C)COC(=O)c1ccc([N+](=O)[O-])cc1 (tested in a mixture with another compound) | 2.15%
CCOC(=O)Cc1cc(C)c2ccccc2n1 | -9.4%
CCOC(=O)NOC1CCCCO1 (stereo not drawn) | -10.9%
O=c1cc(CC2(O)CCCCC2)c2ccccc2[nH]1 | -48.8%
CN=NNc1ccc(C#N)cc1 | -6.65%
Cc1c2c(n3c(nc4ccccc43)c1C#N)SCC2 | -22%
O=[N+]([O-])c1ccc(N=C/C=C/Nc2ccc([N+](=O)[O-])cc2)cc1 | 6.3%
Cc1ccc(S(=O)(=O)N(C)c2cc(Cl)c(I)cc2Cl)cc1 | 25.1%
CCCCCCCCCCCCCCCC(O)S(=O)(=O)O (stereo not drawn) | -29.4%
CC(C)NC(N)=O | 2.35%
Cc1cc2c(=O)[nH]c(=S)[nH]c2cn1 | 6.8%
CCN(CC)CCNC(=O)c1ccc(C)c(OCc2ccccc2)c1[N+](=O)[O-] | 34.8%

Structure (SMILES) | growth inhibition
CCCCC(=O)Nc1ccc(S(=O)(=O)O)c(N=NC2C(=O)N(c3ccccc3)N=C2C)c1 (stereo not drawn) | -3%
CC1(C)CC23C4COC(=O)C2CCC1C3CC4=O (stereo not drawn) | -0.25%
CC/C(SC)=[N+](\C)[O-] | -20.4%
CCOc1ncc(C(O)c2ccc(F)cc2)c(OCC)n1 (stereo not drawn) | 11.4%
O=C1OC(/C=C/c2ccccc2)=NC/1=C\c1ccc(Cl)cc1 | 7.15%
NC(=O)CC(N)C(N)=O (stereo not drawn) | -18.3%
COC(=O)CC1(O)C(C=C(C)C)C(C(=O)OC)C(=O)C(C(=O)OC)C1C(=O)OC (stereo not drawn) | -32.2%
CCN(CC)Cc1ccccc1COC(=O)c1cccc(Cl)c1 | -5.9%
O=C(O)c1cccc(C(=O)O)[n+]1[O-] | -11.8%
CN(C)c1noc2c1c(=O)n(C)c(=O)n2C | 2.6%
COc1ccc(C(=O)CCC(=O)O)c(C)c1 | 19.6%
O=C(O)CC1CC(=O)OC1(c1ccccc1)c1ccccc1 (stereo not drawn) | 8.15%
CC1(N)CCC(C(C)(C)N)CC1 (stereo not drawn) | 2.35%
O=C(c1ccccc1)[C@@H]1C[C@H](Sc2ccccc2)c2cc(Cl)ccc2N1 | 0.8%
COC(=O)C1(Cc2ccccc2)Cc2ccccc2C1 | 55.4%
CC(=O)Oc1ccc[nH]c1=O | 14.3%
O=C1OCC2=C1C(c1ccc3c(c1)OCO3)c1cc3c(cc1O2)OCO3 (stereo not drawn) | -8.6%
Clc1ccc(CSc2ccc3nncc(SCc4ccc(Cl)cc4Cl)c3c2)c(Cl)c1 | 15.1%
CCCC(=O)OCCOc1ccccc1 | 0.8%
